For 33 molecules, binding remaining, % of control results are on record in PubChem BioAssay AID485284 (NMMLSC, 2010).

Potency and affinity values are given separately.

The test is described as follows: inhibitors of CD8+ T cell–vesicle binding, dose response, mouse 2C CD8+ T cells, flow cytometry (AID 485284).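 Further: drosophila derived vesicles carrying Ld MHC with QL9 peptide plus B7-1 and ICAM-1; vesicle binding seen as anti-B7-1 PE fluorescence on CD8 gated cells.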 Conditions: 2C mouse CD8+ T cell-exosome binding; at 45 µM (top of the series). On the technique in general: A flow cytometer gives signals particle by particle.
`O=C(Oc1ccc(C(=S)N2CCOCC2)cc1)c1ccc(F)cc1`: the binding remaining, % of control was 63.3%.

In the case of `O=C1CCCc2sccc2N1`, the binding remaining, % of control worked out at 106%.

With `Cc1noc(C)c1C(=O)OC(C)C(=O)N1CCc2ccccc21` (stereo not drawn), the binding remaining, % of control was 96.2%.

As for `O=C(/C=C/c1ccc(Br)cc1)c1ccc(NC(=O)c2ccco2)cc1`, the binding remaining, % of control was 98.2%.

As for `CCOC(=O)CSc1nnnn1-c1cc(OC)c(Cl)cc1OC`, the binding remaining, % of control is 136%.

In the case of `COc1ccc(S(=O)(=O)N2CCCC2C(=O)Nc2ccc(C(C)=O)cc2)cc1` (stereo not drawn), the binding remaining, % of control worked out at 91.8%.

In the case of `CCOC(=O)Nc1sc(C)c(C)c1C(N)=O`, the binding remaining, % of control was 103%.

For the molecule `O=C(COC(=O)c1ccc(S(=O)(=O)N2CCOCC2)cc1)Nc1ccccc1OC(F)F`, the binding remaining, % of control is 20.5%.

With `CS(=O)(=O)NCc1ccccc1Br`, the binding remaining, % of control is 95.9%.

`NC(=O)CCS(=O)(=O)CCN1CCN(S(=O)(=O)c2ccc3c(c2)CCC3)CC1`: the binding remaining, % of control came out at 170%.

Regarding `Cc1cccc(Nc2nc(-c3ccccn3)cs2)n1`, the binding remaining, % of control amounted to 69.7%.

Consider `CCOC(=O)C1CCCN(c2cc(=O)n(-c3ccccc3Cl)c(=O)[nH]2)C1` (stereo not drawn), for which the binding remaining, % of control is 87.9%.

As to `c1ccc(COc2ccc(OCCN3CCCCC3)cc2)cc1`, the binding remaining, % of control came out at 112%.

With `O=S(=O)(c1ccc(F)cc1)N1CCC(O)(c2ccc3c(c2)OCO3)CC1`, the binding remaining, % of control turned out to be 108%.

Regarding `C=CCN(c1ccc(Br)cc1C(=O)OC)S(C)(=O)=O`, the binding remaining, % of control is 115%.

Consider `COC(=O)CN1C(=S)N(C)C(=O)C1CC(=O)Nc1ccccc1` (stereo not drawn), for which the binding remaining, % of control was determined as 123%.

As to `O=C(NCCC1=CCCCC1)C(=O)NCC(c1ccco1)N1CCN(c2ccccc2F)CC1` (stereo not drawn), the binding remaining, % of control was 136%.

Regarding `COc1ccc(N2CC(C(=O)N[C@@H](C)C(=O)NCc3ccccc3OC)CC2=O)cc1` (stereo partly drawn), the binding remaining, % of control came to 24.3%.

As for `O=C(COc1ccccc1)Nc1cc(S(=O)(=O)N2CCOCC2)ccc1N1CCCC1`, the binding remaining, % of control came out at 128%.

For `CSCCC(NC(=O)c1ccc(=O)n(C)n1)c1nc2ccccc2[nH]1` (stereo not drawn), the binding remaining, % of control came to 149%.

As for `COc1ccc(C(O)c2coc3ccc(O)c(CN(C)C)c23)cc1` (stereo not drawn), the binding remaining, % of control turned out to be 113%.

For the molecule `CCOC(=O)CSc1nc(COc2ccccc2)nc2ccccc12`, the binding remaining, % of control came out at 99.6%.

Turning to `CC1CCN(S(=O)(=O)c2csc(C(=O)Nc3ccccc3)c2)CC1`, the binding remaining, % of control turned out to be 61.2%.

`COc1ccc(NS(=O)(=O)c2cc(NC(=O)C3CC3)ccc2N2CCCCC2)cc1`: the binding remaining, % of control was determined as 49.3%.

In the case of `COc1ccc(Nc2ccccc2N)cc1`, the binding remaining, % of control came out at 182%.

With `CCOc1ccc(C(=O)NNC(=O)CN2C(=O)C3CC=CCC3C2=O)cc1OC` (stereo not drawn), the binding remaining, % of control stood at 194%.

As for `Cc1ccc(NC(=O)CN2C(=O)N/C(=C/c3ccc(C)s3)C2=O)cc1`, the binding remaining, % of control amounted to 46%.

For the molecule `Cc1ncc([N+](=O)[O-])n1Cc1cccc(F)c1`, the binding remaining, % of control was determined as 40.3%.

As to `Cc1cccc(NC(=O)CN2C(=O)N/C(=C\c3ccc(N4CCOCC4)cc3)C2=O)c1`, the binding remaining, % of control is 142%.

Take `O=C(Cc1cccc(NC(=O)C2CCCN(C(=O)C3CC3)C2)c1)Nc1cccc(C(=O)N2CCCC2)c1` (stereo not drawn): the binding remaining, % of control is 47.2%.

Regarding `O=C(NNS(=O)(=O)c1ccc2ccccc2c1)c1cccs1`, the binding remaining, % of control came to 42.6%.

Take `CC(C)(C)OC(=O)NCc1ccc(CNC(=O)c2nc[nH]c2C(=O)NCc2ccccc2)cc1`: the binding remaining, % of control was 109%.

As to `CCN(Cc1ccccc1)C(=O)c1ccc(C)c(S(=O)(=O)N2CCCCC2)c1`, the binding remaining, % of control was found to be 92.8%.
